In experiment [1] the test system is RAW-Dual. In words: NF-kB SEAP reporter activity, fold change vs agonist alone; higher = enhanced NF-kB activity. The note with it: library stock concentration (final ~1000-fold dilution): 10 mM. In outline: (§1)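 RAW-Dual macrophages (50,000 cells/well in DMEM, 384-well plates) received 50 nL of library stock by pin tool, then a PRR agonist 1 h later, and were kept at 37 °C, 5% CO2. After 20 hours, supernatant was read for IRF by QuantiLuc luminescence and for NF-κB by QuantiBlue absorbance at 620 nm. Reporter activity is fold change over agonist-alone wells. Cytotoxic wells had IncuCyte confluency below 70% of agonist controls in both mask sets.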

In experiment [2] the test system is RAW-Dual. Put plainly: NF-kB SEAP reporter activity, fold change vs agonist alone; cytotoxicity flag (confluency mask): cytotoxic (confluency <70% of control); higher = enhanced NF-kB activity. Summed up: as §1
In experiment [3] the test system is RAW-Dual. Put plainly: NF-kB SEAP reporter activity, fold change vs agonist alone; cytotoxicity flag (confluency mask): not cytotoxic; higher = enhanced NF-kB activity. Summed up:
as §1

[4] abbreviates: cytotoxicity flag (confluency mask): cytotoxic (confluency <70% of control), agonist: Imiquimod (TLR7) […].
Setting [5] is: cytotoxicity flag (confluency mask): cytotoxic (confluency <70% of control), agonist: MPLA (TLR4) […].
Setting [6] is: agonist: ODN 1826 (TLR9) 0.5 ug/mL.
The mark [7] stands for this setting: agonist: Pam2CSK4 (TLR2/6) 0.1 ug/mL.
Where [8] appears, read: agonist: Pam3CSK4 (TLR2/1) 0.1 ug/mL.
[9] abbreviates: cytotoxicity flag (confluency mask): not cytotoxic, agonist: Imiquimod (TLR7) […].
Where [10] appears, read: cytotoxicity flag (confluency mask): not cytotoxic, agonist: MPLA (TLR4) […].

In all, about 2,900 compounds were measured (“NF-kB SEAP reporter activity, fold change vs agonist alone”: median about 0.99, highest 2% from about 2.6 on). What follows is part of a selection rich in the highest values, with near analogues and random picks from the rest.

In the case of `CCCCc1nc2cc(/C=C/C(=O)NO)ccc2n1CCN(CC)CC`, the “NF-kB SEAP reporter activity” value worked out at 2.43 in experiment [1] (setting [4]) and 2.67 in experiment [1] (setting [5]).
For `CCCCc1nc(-c2ccc(OCCCN(CC)CC)cc2)cn1-c1ccc(Oc2ccc(Cl)cc2)cc1`, in that order: 1.53 and 1.02.
In the case of `CCCCc1nc(-c2ccc(OCCCN(CC)CC)cc2)cn1-c1ccc(Oc2ccc(Cl)cc2)cc1` (library stock concentration (final ~1000-fold dilution): 10 mM), the “NF-kB SEAP reporter activity” value was 0.281 in experiment [2] (agonist: LPS (TLR4) 0.1 ug/mL), 0.683 in experiment [2] (setting [6]), 0.225 in experiment [2] (setting [7]) and 0.192 in experiment [2] (setting [8]).
For `CCCCc1nc2cc(/C=C/C(=O)NO)ccc2n1CCN(CC)CC` (library stock concentration (final ~1000-fold dilution): 10 mM), in that order: 4.93, 1.54, 0.93 and 1.99.
On to `CN1C2CCC1CC(OC(c1ccccc1)c1ccccc1)C2.CS(=O)(=O)O` (stereo not given) (library stock concentration (final ~1000-fold dilution): 10 mM), for which the “NF-kB SEAP reporter activity” value was found to be 1.24 in experiment [3] (agonist: LPS (TLR4) 0.1 ug/mL), 0.721 in experiment [3] (setting [6]), 0.896 in experiment [3] (setting [7]) and 1.02 in experiment [3] (setting [8]).
Consider `CN1C2CCC1CC(OC(c1ccccc1)c1ccccc1)C2.CS(=O)(=O)O` (stereo not given), for which the “NF-kB SEAP reporter activity” value in experiment [1] (setting [9]) stood at 1.89; in experiment [1] (setting [10]) it was 1.29.
For `CC(NC(=O)CCC(F)(F)F)C(=O)NC1C(=O)N(CCO)c2ncccc2-c2ccccc21` (stereo not given), in that order: 0.822 and 1.06.
Regarding `CC(NC(=O)CCC(F)(F)F)C(=O)NC1C(=O)N(CCO)c2ncccc2-c2ccccc21` (stereo not given) (library stock concentration (final ~1000-fold dilution): 10 mM), the “NF-kB SEAP reporter activity” value is 1.05 in experiment [3] (agonist: LPS (TLR4) 0.1 ug/mL), 0.863 in experiment [3] (setting [6]), 0.99 in experiment [3] (setting [7]) and 1.16 in experiment [3] (setting [8]).
As for `CNCCCC12CCC(c3ccccc31)c1ccccc12.Cl`, the “NF-kB SEAP reporter activity” value in experiment [1] (setting [9]) stood at 1.4; in experiment [1] (setting [10]) it was 1.37.
As to `CNCCCC12CCC(c3ccccc31)c1ccccc12.Cl` (library stock concentration (final ~1000-fold dilution): 10 mM), the “NF-kB SEAP reporter activity” value came out at 1.55 in experiment [3] (agonist: LPS (TLR4) 0.1 ug/mL), 0.443 in experiment [3] (setting [6]), 0.537 in experiment [3] (setting [7]) and 0.603 in experiment [3] (setting [8]).
`CC(=O)c1ccc2c(c1)c1cc(C(C)=O)ccc1n2CCNC(C)C.Cl`: the “NF-kB SEAP reporter activity” value was determined as 0.156 in experiment [1] (setting [4]) and 0.26 in experiment [1] (setting [5]).
As for `CC(=O)c1ccc2c(c1)c1cc(C(C)=O)ccc1n2CCNC(C)C.Cl` (library stock concentration (final ~1000-fold dilution): 10 mM), the “NF-kB SEAP reporter activity” value in experiment [2] (agonist: LPS (TLR4) 0.1 ug/mL) is 0.329; in experiment [2] (setting [6]) it was 0.209; in experiment [2] (setting [7]), 0.0686; in experiment [2] (setting [8]), 0.155.
On to `CC1(C)OC2COC3(COS(N)(=O)=O)OC(C)(C)OC3C2O1` (stereo not given), for which the figures for the “NF-kB SEAP reporter activity” value in experiment [1] (setting [9]) and in experiment [1] (setting [10]) were 0.928 and 0.824, respectively.
As to `CC1(C)OC2COC3(COS(N)(=O)=O)OC(C)(C)OC3C2O1` (stereo not given) (library stock concentration (final ~1000-fold dilution): 10 mM), the “NF-kB SEAP reporter activity” value in experiment [3] (agonist: LPS (TLR4) 0.1 ug/mL) amounted to 0.898; in experiment [3] (setting [6]) it was 1.01; in experiment [3] (setting [7]), 0.955; in experiment [3] (setting [8]), 1.12.
Consider `COc1c(O)c(C)cc2c1C(=O)c1c(O)cccc1C2=O` (library stock concentration (final ~1000-fold dilution): 10 mM), for which the “NF-kB SEAP reporter activity” value in experiment [3] (agonist: LPS (TLR4) 0.1 ug/mL) is 1.19; in experiment [3] (setting [6]), 1.02; in experiment [3] (setting [7]), 1.04; in experiment [3] (setting [8]), 1.01.
In the same order, the values of `COc1ccc(S(=O)(=O)Nc2cc(-c3c(O)ccc4ccccc34)c(O)c3ccccc23)cc1` (library stock concentration (final ~1000-fold dilution): 10 mM) are 4.3, 1.09, 1.29 and 1.38.
For the molecule `COc1ccc2cccc(CCNC(C)=O)c2c1`, the entries for the “NF-kB SEAP reporter activity” value in experiment [1] (setting [9]) and in experiment [1] (setting [10]) were 0.972 and 0.963, respectively.
Regarding `COc1ccc2cccc(CCNC(C)=O)c2c1` (library stock concentration (final ~1000-fold dilution): 10 mM), the “NF-kB SEAP reporter activity” value in experiment [3] (agonist: LPS (TLR4) 0.1 ug/mL) is 1.33; in experiment [3] (setting [6]), 1.09; in experiment [3] (setting [7]), 1.03; in experiment [3] (setting [8]) it was 1.19.
In the case of `COc1c(O)c(C)cc2c1C(=O)c1c(O)cccc1C2=O`, the “NF-kB SEAP reporter activity” value in experiment [1] (setting [9]) came out at 0.981; in experiment [1] (setting [10]) it was 1.08.
In the same order, the values of `COc1ccc(S(=O)(=O)Nc2cc(-c3c(O)ccc4ccccc34)c(O)c3ccccc23)cc1` are 1.17 and 1.61.

Values taken from the supplement of paper PMC10037445.
